High-throughput results deposited in PubChem BioAssay by Sanford-Burnham Center for Chemical Genomics.
Rows were chosen to be rich in hits. Some 0.71% of all compounds tested hit in one or more screens of this group.
beta cell repl: induces beta-cell replication in MIN6 cells | MIN6 cells proliferation, ATPlite luminescence, 48 h; cells starved in 0.2% serum; 100% = growth in 10% serum | proliferation, % at 10 µM | hit rate 0.29% among 330,000 | AID 2380;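 active means compounds whose signal lies at least 3.5 SD above the mean of all wells on their plate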;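 further: 0% = DMSO-treated cells in low-serum medium and 100% = 10% serum control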
hiPSC survival: hiPSC single-cell survival enhancement. ATPlite luminescence; 100% = ROCK inhibitor wells, 0% = DMSO. survival enhancement, % at 20 µM. hit rate 0.044% among 360,000. AID 602274; in the data active means survival enhancement above about 18%;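 further: cells exposed to compounds for 16 hours before the ATP read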
H9c2 TAG inh: triacylglycerol accumulation inhibition | hit rate 0.66% among 230,000 | inhibition, % at 12.5 µM | H9c2 cells, Nile Red lipid (TAG) fluorescence; cells loaded with 200 µM oleic acid;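 active means pattern-corrected inhibition of lipid staining of at least 50% with the nuclear-stain viability signal not falling by more than 50%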;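 further: 0% = DMSO wells and 100% = triacsin C control wells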
Active calls of the source: *; . = no result shown.

SMILES | beta cell repl | hiPSC survival | H9c2 TAG inh
CCCc1nc2c3ccccc3ccn2c1Cc1cccc(F)c1 | . | -1 | .
CN(Cc1ccc(C(C)(C)C)cc1)C(=O)C1CCN(C(=O)Nc2ccccc2)CC1 | -3 | 0 | 37
CN(Cc1ccc(Cl)s1)C(=O)CCl | -7 | -1 | 65*
Cc1c(Nc2cc(Cl)c3nonc3c2[N+](=O)[O-])c(=O)n(-c2ccccc2)n1C | -5 | 33* | 102*
Cc1c(Nc2ccc3nonc3c2[N+](=O)[O-])c(=O)n(-c2ccccc2)n1C | -2 | -1 | -14
O=C(CCl)N=c1sccn1Cc1ccccc1Cl | -6 | 0 | 76*
C[C@@H]1CN([C@H](C)CO)C(=O)c2cc(NC(=O)Nc3ccc(C(F)(F)F)cc3)ccc2O[C@H]1CN(C)Cc1ccc(Cl)c(Cl)c1 | -5 | -2 | 47
C[C@H]1CN([C@@H](C)CO)C(=O)c2cccc(NC(=O)Nc3ccc(C(F)(F)F)cc3)c2O[C@@H]1CN(C)Cc1ccc(Cl)c(Cl)c1 | -6 | 2 | 56*
COC(=O)c1cccc(CC2(C)C(=O)Nc3cc(-c4ccccc4Cl)ccc32)c1 (stereo unspecified) | . | -1 | 2
CCOC(=O)NC(O)C(=O)c1cccs1 (stereo unspecified) | 5.0* | 6 | 6
O=C(NC1CCCCC1)C1c2ccccc2OCC(=O)N1Cc1ccc2c(c1)OCO2 (stereo unspecified) | . | 1 | .
CC(=O)O[C@@H](Cc1ccc(O)cc1)C(=O)CC(C)C | . | 0 | .
C[C@H](CO)N1C[C@H](C)[C@@H](CN(C)Cc2cccnc2)Oc2ncc(-c3cccc(C#N)c3)cc2C1=O | . | 1 | -9
Clc1ccc2c(c1)-c1nnc(Br)n1-c1ccccc1S2 | -2 | 0 | -3
COc1ccc(-c2ccc(C(=O)NCCc3ccccc3)c3occc23)c(C)c1 | . | 9 | 10
C=CCOC(=O)/C=C/C(=O)NC(N)=O | 11* | 0 | .
CSc1ccccc1NC(=O)CN(Cc1ccccc1)S(C)(=O)=O | 4 | 1 | 45
COc1cccc(/C=N/NC(=O)c2cnccn2)c1O | -2 | -1 | 54*
O=c1[nH]c2cc3ccccc3cc2nc1-c1nnnn1C1CCCC1 | . | 0 | .
COCCOc1ccc(C(F)(F)F)cc1NC(=O)c1ccc(C(F)(F)F)cc1 | -4 | 0 | .
COc1ccc(Oc2c(Cl)cnn(-c3ccc(C)cc3)c2=O)cc1 | -4 | -6 | -1
C[C@@H](NC(=O)[C@@H]1CCCN1C(=O)[C@@H]1CCCN1C(=O)c1cccs1)c1ccccc1 | . | 1 | .
CC1CCN(C(=O)c2ncn3c2c(=O)[nH]c2ccc(Br)cc23)CC1 | . | -1 | 5
COc1ccc(/C=C2/CCC(CN3CCOCC3)C2=O)cc1 (stereo unspecified) | . | -2 | 73*
O=c1c(Br)c(N2CCCC2)cnn1-c1ccccc1 | 1 | 4 | .
SMILES | beta cell repl | hiPSC survival | H9c2 TAG inh
Cc1ccc(S(=O)(=O)N2C[C@H]3n4c(=O)ccc(=O)n4C[C@H](OC(=O)NCc4ccco4)[C@@]3(O)C2)cc1 | . | -1 | 4
CCC(=O)OCC(=O)N=c1sccn1Cc1ccccc1Cl | 4 | 0 | 1
O=C1C=CC(=O)c2c(O)c(N3CCN(CCOCCO)CC3)c(Br)c(O)c21 | . | 6 | 101*
CC1CCN(S(=O)(=O)c2ccc3c(c2)C(=NO)c2cc(S(=O)(=O)N4CCC(C)CC4)ccc2-3)CC1 | -6 | -3 | 84*
Cc1nc2sc3c(NCc4ccco4)ncnc3c2c2c1COC(C)(C)C2 | 0 | 0 | .
COC(=O)N/N=C/c1cccs1 | -1 | -1 | -1
CCOC(=O)C1(C)CCCN1C(=O)c1ccc(F)c(Cl)c1 (stereo unspecified) | . | 1 | -4
Cc1ccc(C2OC34CCCCCC3C(C#N)(C(=N)O4)C2(C#N)C#N)cc1 (stereo unspecified) | 9.0* | 0 | .
O=C(c1cccs1)N1C[C@@H](O)[C@H](n2cc(-c3ccc(F)cc3)nn2)C[C@@H]1c1ccccc1 | . | 0 | 7
CCCCNC(=O)C1(C)CCN1C(=O)c1ccc(F)cc1Cl (stereo unspecified) | . | 0 | -16
COc1cccc(/C=N/NC(=O)c2cnccn2)c1 | 0 | -1 | 1
COc1ccc(COc2cc(-c3cccc(OC)c3)nc3ccc(NC(=O)c4ccccc4)cc23)cc1 | -3 | -1 | .
CC1(C(=O)NCc2ccc(F)c(F)c2)Cc2c(-c3cccc(C(N)=O)c3)ccnc2O1 (stereo unspecified) | . | 2 | 18
Cc1cccc(NC(=O)c2ccc(C)c(S(=O)(=O)N3CCOCC3)c2)n1 | . | 0 | 1
